# Test results reported in PubChem BioAssay (NCATS).
# Where “and” joins values, the source holds several entries; their conditions need not be identical. Equal values may be shown once. Results filed as inconclusive are left out. Entries that show only a call come without a potency. Values without a mark were called inactive. Calls of active or inactive are those of the source. Calls come from the whole dose curve; as a rule, active = well fitted curve in the direction sought with a large enough effect; inconclusive = small, poorly fitted or top-dose-only effect, or another doubt; inactive = no such curve, though single readings can be large; an effect the other way counts as inactive or inconclusive.
# Legend:
# [1] = qHTS of pediatric cancer cell lines to identify multiple opportunities for drug repurposing: Primary screen for Rh18 cells (AID 1347102); note: nearly all actives have a fitted effect of over 65% in size
# How it was run: (§1)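 Cells (500-1,000/well) in growth media were settled 5 h at 37 degrees C, then given compounds for 48 h. Viability was read as CellTiter-Glo luminescence. Primary runs used MIPE at 11 points (0.78 nM-46 µM) and NPC at 8 points (0.59 nM-46 µM); follow-ups used 11 points.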
# [2] = qHTS of pediatric cancer cell lines to identify multiple opportunities for drug repurposing: Primary screen for MG 63 (6-TG R) cells (AID 1347105); note: nearly all actives have a fitted effect of over 50% in size
# How it was run: (§2)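 Readout: CellTiter-Glo luminescence, 48 h treatment. Controls DMSO (neutral) and bortezomib 2.3 µM final (positive). Potency and efficacy taken from primary-screen concentration-response curves.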
# [3] = qHTS of pediatric cancer cell lines to identify multiple opportunities for drug repurposing: Primary screen for control Hh wild type fibroblast cells (AID 1347106);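 note: series mostly up to about 46 µM; a drop in luminescence marks cytotoxicity and a rise apparent proliferation; nearly all actives have a fitted effect of over 55% in size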
# How it was run: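 Viability after 48 h compound treatment at 37C, 500-1,000 cells/well, read as ATP luminescence with CellTiter-Glo. Primary screens used 11-point (MIPE, 0.78 nM-46 µM) or 8-point (NPC, 0.59 nM-46 µM) final concentrations; follow-up screens used 11-point dilutions.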
# [4] = qHTS of pediatric cancer cell lines to identify multiple opportunities for drug repurposing: Primary screen for Rh30 cells (AID 1347107); note: series mostly up to about 46 µM; nearly all actives have a fitted effect of over 75% in size
# How it was run: as §1
# [5] = qHTS of pediatric cancer cell lines to identify multiple opportunities for drug repurposing: Primary screen for Rh41 cells (AID 1347108);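 note: series mostly up to about 46 µM; luminescence drop marks cytotoxic hits; nearly all actives have a fitted effect of over 70% in size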
# How it was run: as §2
# [6] = system: Zika virus NS2B-NS3 protease; experiment: Primary screen GU AMC qHTS for Zika virus inhibitors (AID 1347154); note: nearly all actives have a fitted effect of over 70% in size
# How it was run: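 Unlinked Zika NS2B hydrophilic domain/NS3 protease domain noncovalent complex (25 nM final) in 10 mM Tris-HCl pH 8.0, 0.01% Tween 20, with AMC peptide substrate. Fluorescence (ex 340, em 450 nm) change over 15 min, room temperature; percent inhibition fitted to 4-parameter Hill equation.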
# Furin (Homo sapiens) = Furin (Homo sapiens) (UniProt P09958); experiment: Furin counterscreen qHTS for Zika virus inhibitors (AID 1347149);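 note: purified recombinant full-length human furin enzyme at 5 nM; fluorescence gain from furin cutting a BOC-RVRR-AMC peptide substrate over 15 min; top concentration of the series differs between compounds; nearly all actives have a fitted effect of over 70% in size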
# How it was run: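 Fluorogenic cleavage of BOC-RVRR-AMC (2 microM final, Km ~15 µM) was monitored (ex 340, em 450 nm) at 37C after 15 min RT preincubation of 5 nM furin with compounds in HEPES pH 7.0 buffer with CaCl2 and Triton X-100. Percent inhibition was fitted to a 4-parameter Hill curve.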
# [7] = system: Zika virus NS2B-NS3 protease (linked construct); experiment: Confirmatory screen NINDS AMC qHTS for Zika virus inhibitors (AID 1347152); conditions: Purified linked NS2B-NS3, AMC substrate fluorescence; note: potency is the fitted concentration of half-maximal effect; nearly all actives have a fitted effect of over 70% in size
# How it was run: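 Linked NS2B-NS3 protease, 1 nM, in 10 mM Tris-HCl pH 8.0, 0.01% Tween 20; compounds preincubated 15 min at room temperature. Nle-KRR-AMC 10 microM (Km 18.3 µM); 15-min fluorescence change (340/450 nm) fitted to 4-parameter Hill.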
# [8] = Confirmatory screen GU Rhodamine qHTS for Zika virus inhibitors qHTS (AID 1347157)
# How it was run: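 Percent inhibition derives from the 15-min fluorescence change (ex 480, em 540 nm), normalized to no-enzyme and no-inhibitor wells. Reactions contained 25 nM NS2B-NS3 complex and 1.5 microM substrate in 10 mM Tris-HCl pH 8.0.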
# [9] = system: Zika virus NS2B-NS3 protease (unlinked complex); experiment: Primary screen GU Rhodamine qHTS for Zika virus inhibitors: Unlinked NS2B-NS3 protease assay (AID 1347159); note: nearly all actives have a fitted effect of over 60% in size; note: potency is the fitted concentration of half-maximal effect
# How it was run: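 Compounds, tested up to 114 microM, were incubated for 15 minutes with 25 nM unlinked NS2B-NS3 protease at pH 8.0. Cleavage of 1.5 microM Rhodamine110 substrate was then followed by fluorescence for 15 minutes.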
# [10] = system: Zika virus NS2B-NS3 protease (linked construct); experiment: Primary screen NINDS Rhodamine qHTS for Zika virus inhibitors (AID 1347160); note: nearly all actives have a fitted effect of over 55% in size; note: potency is the fitted concentration of half-maximal effect
# How it was run: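 Percent inhibition, normalized to uninhibited and enzyme-free controls, is fitted to a 4-parameter Hill equation. Fluorescence change comes from a 15-min cleavage of 1.5 microM bis-peptide Rhodamine110 substrate by 25 nM linked NS2B-NS3 at room temperature.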
# [11] = Confirmatory screen NINDS Rhodamine qHTS for Zika virus inhibitors (AID 1347161); note: nearly all actives have a fitted effect of over 60% in size; note: potency is the fitted concentration of half-maximal effect;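 for activity change, negative = inhibition: purified Zika NS2B-NS3 protease with linked NS2B cofactor domain and Rhodamine110 peptide substrate; series mostly up to about 110 µM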
# How it was run: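 Single-chain NS2B-NS3 protease, 25 nM, pH 8.0; compounds preincubated 15 min. Activity: Rhodamine110 release from 1.5 microM substrate over 15 min, room temperature, data fitted to 4-parameter Hill.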
# [12] = system: Zika virus NS2B-NS3 protease (linked); experiment: 384 well plate NINDS AMC confirmatory qHTS for Zika virus inhibitors (AID 1347163); conditions: Recombinant NS2B-NS3 protease, Ac-VKTGKR-AMC fluorescence; note: potency is the fitted concentration of half-maximal effect; nearly all actives have a fitted effect of over 50% in size
# How it was run: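 Linked NS2B-NS3 protease (final 5 nM, 30 nM or 60 nM) was preincubated with compounds (final up to 1 mM) for ~15 minutes. Ac-VKTGKR-AMC substrate (final 30 microM) then reacted for 25 minutes at room temperature in the dark. Fluorescence (ex 355/em 460 nm) was normalized to no-enzyme and no-inhibitor controls.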
# [13] = qHTS of pediatric cancer cell lines to identify multiple opportunities for drug repurposing: Primary screen for BT-12 cells (AID 1347101); note: nearly all actives have a fitted effect of over 25% in size
# How it was run: (§3)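 Cells (500-1,000/well) rested 5 h, then received compounds for 48 h; metabolically active cells were measured by CellTiter-Glo luminescence. Final concentrations spanned up to 46 µM (MIPE, 11-point) or 0.59 nM-46 µM (NPC, 8-point) in primary screens, 11-point in follow-ups.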
# [14] = qHTS of pediatric cancer cell lines to identify multiple opportunities for drug repurposing: Primary screen for OHS-50 cells (AID 1347103); note: nearly all actives have a fitted effect of over 40% in size
# How it was run: as §3
# [15] = qHTS of pediatric cancer cell lines to identify multiple opportunities for drug repurposing: Primary screen for RD cells (AID 1347104); note: nearly all actives have a fitted effect of over 55% in size
# How it was run: as §2
# [16] = system: Zika virus NS2B-NS3 protease (unlinked); experiment: Optimization of GU AMC qHTS for Zika virus inhibitors: Unlinked NS2B-NS3 protease assay (AID 1347151); note: series mostly up to about 52 µM; nearly all actives have a fitted effect of over 80% in size
# How it was run: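 Noncovalent NS2B hydrophilic domain–NS3 protease complex (25 nM final) in 10 mM Tris-HCl pH 8.0, 0.01% Tween 20; AMC substrate, room temperature 15 min (~20% conversion); fluorescence change normalized, 4-parameter Hill fit.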
# [17] = ZIKV-mCherry secondary qHTS for Zika virus inhibitors (AID 1347158); note: top concentration of the series differs between compounds
# How it was run: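 Vero, 5,000 cells/well, o/n 37 °C; cpd pin-transferred in DMSO; ZIKV-mCherry MOI 1, 48-72 h 37 °C; 32% PFA stock fix, Hoechst; imaged 10x DAPI/mCherry; mCherry+ threshold 450 RFU; % infection.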
# Sequence of Furin (Homo sapiens) (P09958 whole entry, looked up): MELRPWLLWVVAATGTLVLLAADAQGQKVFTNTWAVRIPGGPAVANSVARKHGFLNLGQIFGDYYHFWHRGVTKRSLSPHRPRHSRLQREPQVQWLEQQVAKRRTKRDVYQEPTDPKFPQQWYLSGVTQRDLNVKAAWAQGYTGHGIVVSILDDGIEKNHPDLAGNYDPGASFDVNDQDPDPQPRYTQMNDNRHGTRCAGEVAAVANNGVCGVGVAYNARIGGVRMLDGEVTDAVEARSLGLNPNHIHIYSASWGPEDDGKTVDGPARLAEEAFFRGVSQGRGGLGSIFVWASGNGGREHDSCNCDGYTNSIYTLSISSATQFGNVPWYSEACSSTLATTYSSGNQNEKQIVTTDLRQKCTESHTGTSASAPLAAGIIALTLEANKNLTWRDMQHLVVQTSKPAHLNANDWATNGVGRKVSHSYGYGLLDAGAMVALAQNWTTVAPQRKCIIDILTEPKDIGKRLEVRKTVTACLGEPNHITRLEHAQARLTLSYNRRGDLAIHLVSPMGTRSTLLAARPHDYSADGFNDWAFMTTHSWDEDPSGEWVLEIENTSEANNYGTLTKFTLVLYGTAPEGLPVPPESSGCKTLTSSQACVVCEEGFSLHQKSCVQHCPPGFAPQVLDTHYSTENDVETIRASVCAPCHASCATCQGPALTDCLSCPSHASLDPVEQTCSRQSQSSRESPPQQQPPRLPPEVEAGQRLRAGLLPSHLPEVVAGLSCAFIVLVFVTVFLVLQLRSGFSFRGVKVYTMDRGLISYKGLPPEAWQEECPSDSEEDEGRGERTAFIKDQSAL
compound,measurement,setting,value
CN(C)CCCSc1ccccc1NC(=O)/C=C/c1ccccc1,outcome,[1],inactive
same,outcome,[2],inactive
same,outcome,[3],inactive
same,outcome,[4],inactive
same,outcome,[5],inactive
same,outcome,[6],inactive
O=C(O)Cc1cc(I)c(Oc2ccc(O)c(I)c2)c(I)c1,outcome,Furin (Homo sapiens),inactive
same,Potency,[7],15.6 µM (active)
same,Potency,[8],2.21 µM (active) and 10 µM (active)
same,Potency,[9],7.08 µM (active)
same,Potency,[10],3.16 µM (active)
same,Potency,[11],2.21 µM (active) and 7.94 µM (active)
same,Potency,[12],2.82 µM (active)
O=C(O)CCC(=O)c1ccc(-c2ccccc2)cc1,outcome,[13],inactive
same,outcome,[1],inactive
same,outcome,[14],inactive
same,outcome,[15],inactive
same,outcome,[2],inactive
same,outcome,[3],inactive
same,outcome,[4],inactive
same,outcome,[5],inactive
same,outcome,[6],inactive
N[C@H](CC(=O)O)C(=O)O,outcome,[6],inactive
CC(=O)Nc1ccc(NC(=S)NC(=O)c2ccc(C(C)(C)C)cc2)cc1,Potency,[9],inactive
same,Potency,[10],inactive
C[C@H]1O[C@@H](O[C@H]2[C@@H](O)C[C@H](O[C@H]3[C@@H](O)C[C@H](O[C@H]4CC[C@@]5(C)[C@H](CC[C@@H]6[C@@H]5C[C@@H](O)[C@]5(C)[C@@H](C7=CC(=O)OC7)CC[C@]65O)C4)O[C@@H]3C)O[C@@H]2C)C[C@H](O)[C@@H]1O,outcome,Furin (Homo sapiens),inactive
same,Potency,[16],inactive
same,Potency,[9],inactive
same,Potency,[10],inactive
Cc1cc(-c2ccc(N=Nc3c(S(=O)(=O)O)cc4cc(S(=O)(=O)O)cc(N)c4c3O)c(C)c2)ccc1N=Nc1c(S(=O)(=O)O)cc2cc(S(=O)(=O)O)cc(N)c2c1O,Potency,[8],2.24 µM (active)
same,outcome,[17],inactive
same,Potency,[11],2.24 µM (active)
same,Potency,[12],20 µM (active)
CCCCC[C@H](O)/C=C/[C@H]1[C@H](O)CC(=O)[C@@H]1CCCCCCC(=O)O,"activity change, negative = inhibition",[6],5.76% [at 6.83 µM]
COc1ccc(C[C@H](C)NC[C@@H](O)c2ccc(O)c(NC=O)c2)cc1,outcome,[6],inactive
same,Potency,[9],inactive
same,Potency,[10],inactive
C/C(=C\C(=O)OCCCCCCCCC(=O)O)C[C@@H]1OC[C@H](C[C@@H]2O[C@H]2[C@@H](C)[C@H](C)O)[C@@H](O)[C@H]1O,Potency,[9],inactive
same,Potency,[10],inactive
C[C@]12CC[C@@H]3c4ccc(OC(=O)c5ccccc5)cc4CC[C@H]3[C@@H]1CC[C@@H]2O,Potency,[10],inactive
CC/C=C\C/C=C\C/C=C\C/C=C\C/C=C\C/C=C\CCC(=O)O,outcome,[6],inactive
N[C@@H](Cc1cc(I)c(Oc2ccc(O)c(I)c2)c(I)c1)C(=O)O,outcome,Furin (Homo sapiens),inactive
same,Potency,[9],14.1 µM (active)
same,Potency,[11],inactive
CNC(=O)[C@H](Cc1c[nH]c2ccccc12)NC(=O)[C@@H](CC(=O)NO)CC(C)C,outcome,[6],inactive
CC1CC(OC(=O)C(O)c2ccccc2)CC(C)(C)C1 (centres undefined),Potency,[10],inactive
O=C(O)[C@@H]1C[C@H](CP(=O)(O)O)CCN1,outcome,[6],inactive
O=C(O)CCC/C=C\C[C@@H]1[C@@H](/C=C/[C@@H](O)COc2cccc(Cl)c2)[C@H](O)C[C@@H]1O,outcome,[6],inactive
COc1ccc2nc(NC(=O)Nc3ccccc3)sc2c1,outcome,[13],inactive
same,outcome,[1],inactive
same,outcome,[15],inactive
same,outcome,[2],inactive
same,outcome,[3],inactive
same,outcome,[4],inactive
same,outcome,[5],inactive
same,outcome,[6],inactive
O=C1c2ccccc2C(=O)c2c1ccc(O)c2O,outcome,[13],inactive
same,outcome,[1],inactive
same,outcome,[14],inactive
same,outcome,[15],inactive
same,outcome,[2],inactive
same,outcome,[3],inactive
same,outcome,[4],inactive
same,outcome,[5],inactive
